These results are taken from PubChem BioAssay.

The nature of experiment [1]: resazurin metabolic signal in HepG2 cells – cell-based, resazurin fluorescence, 24 h, PK04 Diversity Set, profiling panel (AID 1172). The note with it: HepG2 viability, higher = more signal.
A short description of experiment [2]: budding yeast growth changes without added modifier – OD600, strain BY4716, 24 h, basal condition, primary screen (AID 1173). The note with it: S. cerevisiae BY4716 growth, OD600, 24 h; higher = more signal, called active from +8 up or from −8 down.
Experiment [3] can be described thus: viability profiling in MM1S myeloma cells – cell-based, resazurin fluorescence, basal, 24 h, PK04 Diversity Set, profiling panel (AID 1174).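 Note: MM1S multiple myeloma cell line.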 To be noted: higher = more signal, called active from +8 up or from −8 down. In general terms: Alamar Blue is a resazurin reagent that responds to reducing activity.
The target in experiment [4] is Dihydroorotate dehydrogenase (quinone), mitochondrial (Plasmodium falciparum (isolate 3D7)) (UniProt Q08210). The experiment can be described thus: inhibition of P. falciparum DHODH – biochemical, C-terminal His tag, absorbance 600 nm, primary screen (AID 1175).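 Note: recombinant parasite enzyme with a five histidine tag at its C terminus.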 To be noted: PfDHODH enzyme, DCIP absorbance 600 nm; higher = more signal, called active from +8 up or from −8 down.
Sequence of Dihydroorotate dehydrogenase (quinone), mitochondrial (Plasmodium falciparum (isolate 3D7)) (Q08210 whole entry, looked up): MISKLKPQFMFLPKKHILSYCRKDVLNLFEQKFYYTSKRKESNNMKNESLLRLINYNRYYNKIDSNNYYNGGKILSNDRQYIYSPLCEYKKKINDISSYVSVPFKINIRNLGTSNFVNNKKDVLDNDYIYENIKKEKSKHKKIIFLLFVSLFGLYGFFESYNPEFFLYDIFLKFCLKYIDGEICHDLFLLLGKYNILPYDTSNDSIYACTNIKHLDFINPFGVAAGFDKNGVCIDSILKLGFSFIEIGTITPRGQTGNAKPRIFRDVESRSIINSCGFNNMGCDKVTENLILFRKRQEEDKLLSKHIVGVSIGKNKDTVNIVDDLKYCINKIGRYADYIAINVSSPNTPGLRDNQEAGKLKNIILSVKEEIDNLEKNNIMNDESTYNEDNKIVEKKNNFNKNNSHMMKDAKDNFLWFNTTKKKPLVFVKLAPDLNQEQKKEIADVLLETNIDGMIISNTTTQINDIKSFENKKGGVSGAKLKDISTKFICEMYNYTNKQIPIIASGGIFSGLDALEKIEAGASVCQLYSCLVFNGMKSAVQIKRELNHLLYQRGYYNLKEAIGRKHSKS

A short description of experiment [5]: inhibition of PAO1 biofilm formation – strain PAO1, LB-PBS medium, absorbance 600 nm, primary screen (AID 1176). The note with it: P. aeruginosa PAO1 growth/biofilm, A600, 12 h; higher = more signal.
The nature of experiment [6]: growth modulation of vineyard yeast isolate – strain RM11-1a, OD600, basal, 24 h, primary screen (AID 1177).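 Note: cultures grown under basal conditions with no added stressor.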 To be noted: S. cerevisiae RM11-1a growth, OD600, 24 h; higher = more signal, called active from +8 up or from −8 down.
Experiment [7] can be described thus: growth of efflux-deficient E. coli DRC39 – strain DRC39, OD650, 24 h, E. coli filamentation inducers, primary screen (AID 1178).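 Note: growth measured as culture turbidity by optical density at 650 nm.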 The note with it: E. coli DRC39 acrAB, higher = more signal, called active from +8 up or from −8 down.
Experiment [8] in a line: growth of efflux-deficient E. coli DRC39 – strain DRC39, OD650, 48 h, E. coli filamentation inducers, primary screen (AID 1179).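 Note: screen aims at cell division blockers that make cells filament.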 To be noted: E. coli DRC39 delta-acrAB growth, higher = more signal, called active from +8 up or from −8 down.
Experiment [9] is described as follows: viability profiling in RPMI8226 myeloma cells – cell-based, resazurin fluorescence, basal, 24 h, PK04 Diversity Set, profiling panel (AID 1180).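 Note: RPMI8826 multiple myeloma cell line at 5000 cells per well.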 The note with it: higher = more signal.
Experiment [10] deals with E3 ubiquitin-protein ligase XIAP (Homo sapiens) (UniProt P98170). The experiment can be described thus: small molecules binding XIAP protein – biophysical, small-molecule microarray, fluorescence 635 nm, primary screen (AID 1181).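 Note: score merges 667 nm emission and signal to noise over triplicate slides.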 The note with it: higher = more signal.
Sequence of E3 ubiquitin-protein ligase XIAP (Homo sapiens) (P98170 whole entry, looked up, the tested form may be a part): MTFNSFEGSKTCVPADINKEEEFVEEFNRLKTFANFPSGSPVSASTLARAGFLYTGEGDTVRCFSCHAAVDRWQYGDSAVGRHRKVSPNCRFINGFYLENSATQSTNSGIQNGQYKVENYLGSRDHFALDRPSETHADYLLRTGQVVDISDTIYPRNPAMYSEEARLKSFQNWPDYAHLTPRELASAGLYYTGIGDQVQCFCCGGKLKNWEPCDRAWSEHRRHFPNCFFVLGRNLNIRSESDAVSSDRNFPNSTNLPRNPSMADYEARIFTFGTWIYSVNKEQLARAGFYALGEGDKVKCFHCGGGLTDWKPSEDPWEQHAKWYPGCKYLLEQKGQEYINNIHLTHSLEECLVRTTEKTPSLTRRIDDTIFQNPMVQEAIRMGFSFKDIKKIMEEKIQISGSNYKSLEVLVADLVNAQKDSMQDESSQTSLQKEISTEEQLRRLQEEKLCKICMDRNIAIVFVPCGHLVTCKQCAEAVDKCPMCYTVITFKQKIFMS
Experiment [11] deals with XIP peptide (Xip251-270) binding. As to the kind of experiment: XIP fragment 251-270 binding compounds – biochemical, small-molecule microarray, fluorescence 635/667 nm, 0.1 µg/mL protein, primary screen (AID 1182). The note with it: fluorescent protein binding, 635 nm, higher = more signal, called active from +8 up or from −8 down.
In another experiment the test system is XIP peptide (Xip251-270). The experiment can be described thus: compounds binding XIP fragment 251-270 – biochemical, small-molecule microarray, fluorescence 635/667 nm, 0.5 µg/mL protein, primary screen (AID 1183). The note with it: fluorescence 635 nm, higher = more signal.
Experiment [12] in a line: blood-stage malaria parasite viability loss – strain 3D7, DAPI fluorescence, 100 nL, primary screen (AID 1184).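 Note: parasites grown inside human red blood cells in medium with human serum.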 To be noted: P. falciparum 3D7 growth, 3 d, higher = more signal.
The target of experiment [13] is Homeobox protein Hox-A13 (Mus musculus) (UniProt Q62424). As to the kind of experiment: disruptors of Hoxa13 oligonucleotide interaction – biochemical, fluorescence polarization, labeled oligonucleotide, primary screen (AID 1185). The note with it: Hoxa13:DNA binding, 15 min, higher = more signal, called active from +8 up or from −8 down. (In general: Fluorescence polarisation rises when a labelled molecule tumbles more slowly, as on binding a larger partner.)
Sequence of Homeobox protein Hox-A13 (Mus musculus) (Q62424 whole entry, looked up): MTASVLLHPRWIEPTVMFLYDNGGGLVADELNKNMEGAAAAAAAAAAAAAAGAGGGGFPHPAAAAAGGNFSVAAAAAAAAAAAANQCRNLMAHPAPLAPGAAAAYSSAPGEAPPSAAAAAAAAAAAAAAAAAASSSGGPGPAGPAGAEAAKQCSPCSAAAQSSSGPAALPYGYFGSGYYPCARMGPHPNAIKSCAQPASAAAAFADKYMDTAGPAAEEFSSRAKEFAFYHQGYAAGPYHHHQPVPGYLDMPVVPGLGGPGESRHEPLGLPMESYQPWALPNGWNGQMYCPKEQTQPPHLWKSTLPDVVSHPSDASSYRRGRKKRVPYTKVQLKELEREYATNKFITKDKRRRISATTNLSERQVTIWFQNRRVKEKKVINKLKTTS

The nature of experiment [14]: blockers of DNA damage checkpoint Chk1 activation – imaging, HeLa, hydroxyurea, phospho-Chk1 antibody, percent positive cells, primary screen (AID 1186). The note with it: hydroxyurea-induced phospho-Chk1 immunofluorescence imaging, higher = more signal.
Experiment [15] is described as follows: blockers of DNA damage checkpoint Chk1 activation – imaging, HeLa, hydroxyurea, phospho-Chk1 nuclear intensity, primary screen (AID 1187). To be noted: hydroxyurea-induced phospho-Chk1 immunofluorescence imaging, higher = more signal.

Each structure is given as a SMILES string. Activity calls are given as the source filed them. Unless noted, the rule behind the calls is not given here.

With `COCCOC(=O)N1C(=O)[C@@]2(c3cc(C#CC4=CCCCC4)ccc31)[C@H](c1ccccc1OCCO)N1[C@H](c3ccccc3)[C@H](c3ccccc3)OC(=O)[C@H]1[C@@H]2C(=O)N1CCN(c2ncccn2)CC1`, the z-score in experiment [1] was 0.574; in experiment [2], 0.456 (inactive); in [3], 0.411 (inactive); in [5] it was 1.56 (inactive); in experiment [6], 0.756 (inactive); in experiment [7], 0.259 (inactive). The z-score in experiment [8] is -1.22 (inactive); in experiment [9], 0.0816; in experiment [12], -1.86; in experiment [13], 1.02 (inactive); in experiment [14], -0.333 (inactive); in [15], -0.385 (inactive). In addition, the composite z-score is -0.184 (inactive) in experiment [4], -0.124 in experiment [10], 0.735 (inactive) in experiment [11] and 0.55 in the experiment with XIP peptide (Xip251-270).
Take `CC(C)C(CO)N1C(=O)[C@@H]2C3C(=O)OCCC/C=C\[C@H]3OC23C=CCN(Cn2nnc4ccccc42)C(=O)[C@@H]13` (stereo not given in full): the z-score in experiment [1] was 0.658; in experiment [2] it was -0.133 (inactive); in experiment [3], 0.184 (inactive); in experiment [5] it was 0.233 (inactive); in experiment [6], -0.0374 (inactive); in [7], 0.246 (inactive). In addition, the z-score in experiment [8] was 0.118 (inactive); in experiment [9], 0.37; in experiment [12], 0.596; in [13], -3.97 (inactive); in experiment [14] it was -0.833 (inactive); in [15] it was -0.709 (inactive). For the same compound, the composite z-score in experiment [4] is -1.09 (inactive); in experiment [10] it was -0.0367; in [11] it was -0.261 (inactive); in the experiment with XIP peptide (Xip251-270), 0.348.
As to `CCCCC(CC)C(O)C1C=CC2C(=O)N(c3ccccc3)C(=O)C2N1Nc1ccccc1F` (stereo not given), the z-score in experiment [1] is 0.518; in experiment [2], 0.814 (inactive); in experiment [3], 0.888 (inactive); in [5], 0.657 (inactive); in [6], 0.732 (inactive); in experiment [7], 0.207 (inactive). The z-score in experiment [8] was 0.644 (inactive); in [9] it was 0.767; in [12], -0.579; in [13] it was -2.25 (inactive); in experiment [14] it was 0.322 (inactive); in [15] it was 0.195 (inactive). For the same compound, the composite z-score in [4] was 0.301 (inactive); in experiment [10], 0.0727; in experiment [11] it was 0.634 (inactive); with XIP peptide (Xip251-270), 0.0509.
Regarding `CCOC(=O)C1=C[C@@H](C(C)C)N(S(=O)(=O)c2ccc(C)cc2)[C@H]1c1ccc(C(F)(F)F)cc1`, the z-score in experiment [1] was -0.698; in experiment [2], 2.42 (inactive); in [3] it was -0.267 (inactive); in experiment [5] it was -0.0322 (inactive); in [6], 2.24 (inactive); in experiment [7], -0.227 (inactive). Also, the z-score is -0.442 (inactive) in experiment [8]; -1.58 in experiment [9]; -1.88 in [12]; -0.498 (inactive) in experiment [13]; 0.389 (inactive) in [14]; 0.112 (inactive) in experiment [15]. The composite z-score in [4] is 0.919 (inactive); in [10] it was 0.109; in experiment [11] it was 0.438 (inactive); in the experiment on XIP peptide (Xip251-270) it was 0.555.
On to `CC(C)[Si](C#C[Si](C(C)C)(C(C)C)C(C)C)(O[C@H](c1ccccc1)c1cn(Cc2ccccc2)nn1)C(C)C`, for which the z-score was 0.918 in experiment [1]; 1.6 (inactive) in experiment [2]; 0.869 (inactive) in [3]; 0.0885 (inactive) in [5]; 1.14 (inactive) in experiment [6]; -0.177 (inactive) in experiment [7]. Further, the z-score in experiment [8] is 0.662 (inactive); in experiment [9], 1.43; in [12], -0.122; in experiment [13], 0.371 (inactive); in experiment [14], -0.269 (inactive); in [15] it was -0.216 (inactive). Further, the composite z-score is 0.367 (inactive) in experiment [4], 0.0368 in experiment [10], -0.464 (inactive) in experiment [11] and -0.0753 in the experiment with XIP peptide (Xip251-270).
For `C=CC[C@]1(C(=O)N2CCOCC2)COC(c2ccc(OCCCO)cc2)=N1`, the z-score in [1] is 1.31; in experiment [2], -1.37 (inactive); in experiment [3], 0.574 (inactive); in experiment [5] it was 0.124 (inactive); in experiment [6], -0.19 (inactive); in [7] it was 0.904 (inactive). Further, the z-score in [8] is 0.46 (inactive); in [9], 0.0543; in experiment [12] it was -0.813; in experiment [13], -6.97 (inactive); in experiment [14] it was -0.374 (inactive); in [15], -0.0405 (inactive). Further, the composite z-score was -0.214 (inactive) in experiment [4], 0.0055 in [10], 0.627 (inactive) in experiment [11] and 0.879 in the experiment on XIP peptide (Xip251-270).
With `CCCCCN1CC=CC23O[C@@H]4C=CCCOC(=O)C4[C@H]2C(=O)N(CCCCCCO)[C@@H]3C1=O` (stereo not given in full), the z-score in experiment [1] is 0.678; in experiment [2], 0.605 (inactive); in [3], 0.0267 (inactive); in experiment [5] it was 0.55 (inactive); in experiment [6], 0.543 (inactive); in [7], 0.649 (inactive). The z-score in experiment [8] is 0.567 (inactive); in experiment [9], 0.424; in experiment [12], -0.103; in [13], -4.59 (inactive); in experiment [14], -0.0991 (inactive); in experiment [15], 0.155 (inactive). The composite z-score in experiment [4] was 0.401 (inactive); in experiment [10], 0.0702; in experiment [11] it was 0.592 (inactive); in the experiment with XIP peptide (Xip251-270), -0.199.
In the case of `COc1cc2c(cc1O)C(C1CC1)N(Cc1cccc(OC(F)(F)F)c1)CC2` (stereo not given), the z-score in experiment [1] is -0.882; in experiment [2], -5.59 (inactive); in experiment [3], -3.32 (inactive); in experiment [5], -0.0344 (inactive); in [6], 0.002 (inactive); in experiment [7], 0.213 (inactive). In addition, the z-score in experiment [8] is -0.0239 (inactive); in experiment [9] it was -2.84; in [12], -1.8; in experiment [13], -5.17 (inactive); in [14], 0.433 (inactive); in experiment [15] it was 0.678 (inactive). The composite z-score in [4] is -3.64 (inactive); in experiment [10] it was 0.0674; in experiment [11] it was 0.676 (inactive); in the experiment with XIP peptide (Xip251-270), 0.651.
In the case of `Cc1ccc(S[C@]2(C(=O)O)CC(=O)N(C3CCCCC3)[C@@H]2c2ccc(CO)cc2I)cc1`, the z-score in experiment [1] is 0.465; in experiment [2], -1.67 (inactive); in experiment [3], -0.353 (inactive); in experiment [5] it was -0.137 (inactive); in [6], -0.92 (inactive); in experiment [7] it was 0.475 (inactive). Moreover, the z-score in [8] is 0.0129 (inactive); in [9], -0.74; in experiment [12] it was -0.348; in experiment [13], -5.25 (inactive); in experiment [14], 0.542 (inactive); in experiment [15], 0.675 (inactive). Besides, the composite z-score is -0.664 (inactive) in [4], -0.0525 in experiment [10], 2.84 (inactive) in experiment [11] and 0.526 in the experiment on XIP peptide (Xip251-270).
Turning to `CC1CC/C=C\[C@H]2OC34C=CCN(C(C)C)C(=O)[C@H]3N(CCO)C(=O)[C@@H]4C2C(=O)O1` (stereo not given in full), the z-score is -0.961 in experiment [1]; 0.486 (inactive) in [2]; 0.802 (inactive) in [3]; -0.413 (inactive) in [5]; 0.651 (inactive) in experiment [6]; 0.764 (inactive) in experiment [7]. The z-score was 0.341 (inactive) in experiment [8]; 0.838 in [9]; -1.22 in experiment [12]; -2.91 (inactive) in experiment [13]; 0.147 (inactive) in experiment [14]; 0.0498 (inactive) in experiment [15]. Besides, the composite z-score in [4] is 0.705 (inactive); in experiment [10], 0.0484; in experiment [11], -0.319 (inactive); in the experiment on XIP peptide (Xip251-270), -0.472.
